40 sequences from the supplement of paper PMC10338343 can be followed below.

± gives the standard deviation.
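Note: 1 nM active piRISC with 0.1 nM target library at 33 °C single turnover.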

The first experiment relates to MILI (PIWIL2) piRISC loaded with L1MC piRNA (26 nt). Kind of experiment: pre-steady-state target cleavage rate (min^-1); guide: L1MC piRNA 5'p-UAACUAAAUACUAUGCAAGCUGUAGG; MIWI and MILI are mouse PIWI proteins and EfPiwi is from a freshwater sponge; tags in brackets are library labels; higher = faster piRNA-guided slicing of the target. Conditions: auxiliary factor: 500 nM mouse GTSF1. The method, boiled down: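 The pre-steady-state cleavage rate was derived from a burst-and-steady-state fit of Cleave-'n-Seq data. For these assays, 1 nM active affinity-purified piRISC loaded with a single synthetic guide was mixed with […] a transcribed, DNA-blocked target RNA library in HEPES–potassium acetate buffer at 33 °C, with or without 500 nM GTSF1 partner protein, for 0–8 or 0–960 min. Sequencing counts of uncleaved targets were normalised to depth and to weakly complementary targets, and k3 was capped at 0.0001 min^-1 after three trials were pooled.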
For UCCUGGAUGUCGAACGUUAGUUUUUAGAUA, the “pre-steady-state target cleavage rate” value is less than 0.0001.

For the sequence UCCUGGAUGUCGAUGCAUAGUUUUAAGUUA, the “pre-steady-state target cleavage rate” value was 0.00654 ± 0.0039.

As to UCCUGGUACAGCUUGCAUAGUAAAUAGUAA, the “pre-steady-state target cleavage rate” value is 0.151 ± 0.045.

For UCCUGGAUGUGCUUGCAUAGUAAAUAGUUA, the “pre-steady-state target cleavage rate” value is 0.0601 ± 0.012.

As to UCCUGCUACAGCUUGCAUAGUAUAUUCAAA, the “pre-steady-state target cleavage rate” value amounted to 0.209 ± 0.059.

Take UCCUGGAUCAGCUUGCAUAGUUUUUUCAAA: the “pre-steady-state target cleavage rate” value came out at 0.00833 ± 0.0048.

For the sequence UCCUGGAUGAGCUUGCAUAGUAUAAUGUAA, the “pre-steady-state target cleavage rate” value came out at 0.00667 ± 0.0048.

For the sequence UCCUCCUACAGCUUGCAUAGAAUUUACUUA, the “pre-steady-state target cleavage rate” value was 0.0813 ± 0.022.

In the case of UCCUGGAUCAGCUUGGAUAGUAUUUUGUUA, the “pre-steady-state target cleavage rate” value stood at 0.117 ± 0.021.

As for UCCUGGAUGUCCUUGCAUAGCAUUUAGUUA, the “pre-steady-state target cleavage rate” value amounted to 0.0257 ± 0.0079.

With UCCUGGAUGUCGAAGCAUAGUAAUUAGUUA, the “pre-steady-state target cleavage rate” value turned out to be 0.00988 ± 0.0037.

Turning to UCCUGCUACAGCUAGCAUAGUAUUUACAAA, the “pre-steady-state target cleavage rate” value turned out to be 0.0708 ± 0.018.

For the sequence UCCUGGAACUGCUUGCAUAGAAUUUAGUUA, the “pre-steady-state target cleavage rate” value came out at 0.0556 ± 0.013.

Turning to UCCUCCUACACGAUGCAUAGUAUUUUCAAA, the “pre-steady-state target cleavage rate” value amounted to 0.0649 ± 0.017.

Take UCCUGGAUGUCCUUGCAAUAGUAUUUAGUUA: the “pre-steady-state target cleavage rate” value stood at 0.00466 ± 0.0043.

Take UCCUGGAUGUCGAACCAUAGUAUUUAGCUUA: the “pre-steady-state target cleavage rate” value is less than 0.0001.

With UCCUGGAUGUCGAACGAUAGUAUUUUAGUUA, the “pre-steady-state target cleavage rate” value was less than 0.0001.

For UCCUGGAUGUCGAUGCAUAGUAUUUAGAAA, the “pre-steady-state target cleavage rate” value was found to be 0.0516 ± 0.015.

Regarding UCCUGGAUGAGCUUGCAUAGUUUUAAGUUA, the “pre-steady-state target cleavage rate” value worked out at 0.0195 ± 0.0084.

Regarding UCCUGCUACACGUUGCAUAGUAUUUUCAAA, the “pre-steady-state target cleavage rate” value worked out at 0.00757 ± 0.0052.

For UCCUGCUACAGCUUGCAUUGUAUUUUCAAA, the “pre-steady-state target cleavage rate” value was 0.0201 ± 0.0084.

Turning to UCCUGGAUGUCGAUGCUUAGUAUAUAGUUA, the “pre-steady-state target cleavage rate” value stood at 0.0304 ± 0.0073.

Consider UCCUGGAACAGCUUGCAUAGAUAUUAGUAA, for which the “pre-steady-state target cleavage rate” value was 0.0101 ± 0.0057.

As to UCCUGGAACAGGAUGCAUAGUAUUUAGAAA, the “pre-steady-state target cleavage rate” value was determined as 0.0732 ± 0.017.

Regarding UCCUGCUACAGCUUGCAUAGUAAAAACAAA, the “pre-steady-state target cleavage rate” value stood at 0.0234 ± 0.01.

Turning to UCCUGGAUGAGCUUGCAUAGAAUUAAGUUA, the “pre-steady-state target cleavage rate” value was determined as 0.00512 ± 0.0037.

Regarding “UCCUCCUACAGCUUGCAUAGUUAAAUCAAA [g10:g26:cont:t1A]”, the “pre-steady-state target cleavage rate” value is 0.0191 ± 0.0072.

As for UCCUGGUACACCUUGCAUAGUAUUUACUUA, the “pre-steady-state target cleavage rate” value is 0.108 ± 0.041.

On to UCCUGGAUCAGCUUGCAUAGUAUAAUGAAA, for which the “pre-steady-state target cleavage rate” value came out at 0.0691 ± 0.022.

UCCUGGAUGUCGAUGCUUAGUAUUUUGUUA: the “pre-steady-state target cleavage rate” value was 0.0154 ± 0.0056.

On to UCCUGGAUGUCCUUGCAUACUAUUUACUUA, for which the “pre-steady-state target cleavage rate” value came out at 0.0119 ± 0.0046.

UCCUGGAACAGCUUGCAUAGAAUUUACUUA: the “pre-steady-state target cleavage rate” value was determined as 0.0289 ± 0.011.

With UCCUGGAUGUCGAUGCAUAGUAUAUUGUUA, the “pre-steady-state target cleavage rate” value was determined as 0.0249 ± 0.008.

The same experiment, now with this note: auxiliary factor: none (no GTSF1).
UCCUGGAUGAGCUUGCAUACAUUUUAGUUA: the “pre-steady-state target cleavage rate” value is 0.00358 ± 0.0026.

For UCCUGGAUGUCGAUCCAUUGUAUUUAGUUA, the “pre-steady-state target cleavage rate” value is less than 0.0001.

As to “UCCUGGAUGUCGAAGCAUAGUAAAAUCAAA [g9:g16:cont:t1A]”, the “pre-steady-state target cleavage rate” value was less than 0.0001.

For the sequence UCCUGGAUGUCGAACCAUUGUAAUUAGUUA, the “pre-steady-state target cleavage rate” value was less than 0.0001.

As to UCCUGGAUGUCGAUCCAUAGAAUUUAGUUA, the “pre-steady-state target cleavage rate” value was less than 0.0001.

For UCCUGGAUGAGCUUGCAUAGAUAUUACAAA, the “pre-steady-state target cleavage rate” value was less than 0.0001.

Consider UCCUGGAUGUCGAAGCAUUGUAUAUAGUUA, for which the “pre-steady-state target cleavage rate” value was less than 0.0001.
